Assay results reported in publication PMC5540273 (PLoS ONE, 2017).

Test system: ERN1
Conditions: concentration: 1 μM,replicates: in singlicate; n = 1
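Also: KINOMEscan kinase panel screen.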

| Compound | %Inh |
| --- | --- |
| Cc1cc(C(=O)Nc2ccc(Oc3ccc4nc(NC(=O)C5CC5)cn4n3)cc2)nn1-c1ccccc1 | 0% |
| Cl.Cl.Nc1nc(-c2ccc3c(N)n[nH]c3c2)cc(N2CCCC(NC(=O)c3ccccc3)C2)n1 (stereo not drawn) [GSK2286775] | 30% |
| CCN(CC)CCCCNc1ncc2cc(-c3c(Cl)cccc3Cl)c(NC(=O)NC(C)(C)C)nc2n1 | 48% |
| Cc1ccc2c(-c3ccncc3)c(-c3ccc(F)cc3)nn2c1.Cl [GW461484] | 0% |
| COc1ccc(C[C@@H](CN)NC(=O)c2cc(Br)c(-c3ccnc4[nH]ccc34)s2)cc1.Cl.Cl [GSK1389063] | 5% |
| O=C(NCCNc1ccnc(NCc2ccc(F)cc2)n1)c1cc2ccccc2s1 [GSK1379944] | 0% |
| CN(C)CCOc1ccc(-c2cc(-c3c[nH]nc3-c3ccccn3)ccn2)cc1 [GW835314] | 23% |
| CNC(=O)c1ccccc1Sc1ccc2c(/C=C/c3ccccn3)n[nH]c2c1 | 0% |
| NC(=O)c1cc(-c2ccccc2)cc2c(C3CCNCC3)c[nH]c12 [GSK301362] | 33% |
| CCn1c(-c2nonc2N)nc2c(C#CC(C)(C)O)nc(OCCN)cc21.Cl.Cl [GSK902056] | 0% |
| C[C@H]1Oc2cc(cnc2N)-c2c(nn(C)c2C#N)CN(C)C(=O)c2ccc(F)cc21 | 0% |
| C[C@@H](Oc1cc(-c2cnn(C3CCNCC3)c2)cnc1N)c1c(Cl)ccc(F)c1Cl | 54% |
| C=CC(=O)Nc1cc2c(Nc3ccc(F)c(Cl)c3)ncnc2cc1OCCCN1CCOCC1 [GW781483] | 27% |
| Cc1ccc(-n2nc(C(C)(C)C)cc2NC(=O)Nc2ccc(OCCN3CCOCC3)c3ccccc23)cc1 [GW839464] | 0% |
| Cc1cc2cn[nH]c2cc1-c1cccc2c(N)c(C(N)=O)nnc12 | 47% |
